Unmarked numbers belong to inactive results. Active and inactive are the calls of the source.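 The calls were made as follows: active = thallium flux through the channel raised or lowered by more than 3 SD from vehicle-only wells, actives on both sides; inactive = the rest.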
Legend:
Test in all cases: modulators of BK channel variants, profiling panel, selectivity assay, cell-based, U2OS BacMam, thallium flux, beta subunits (AID 1259406);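 also: initial slope of Thallos dye fluorescence rise after thallium is added; log ratio against the mean of 0.3% DMSO vehicle wells on the same plate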
[1] = test system: F380Y; conditions: at 30 µM
[2] = test system: F380Y/beta1; conditions: at 30 µM
[3] = test system: F380Y/beta2Delta; conditions: at 30 µM
[4] = test system: F380Y/beta4; conditions: at 30 µM
[5] = target: Calcium-activated potassium channel subunit alpha-1 (Homo sapiens) + Leucine-rich repeat-containing protein 26 (Homo sapiens) (UniProt Q12791+Q2I0M4); conditions: F380Y/Slo1WT/gamma1, at 30 µM
Sequence of Calcium-activated potassium channel subunit alpha-1 (Homo sapiens) + Leucine-rich repeat-containing protein 26 (Homo sapiens) (Q2I0M4 whole entry, looked up, one chain of several): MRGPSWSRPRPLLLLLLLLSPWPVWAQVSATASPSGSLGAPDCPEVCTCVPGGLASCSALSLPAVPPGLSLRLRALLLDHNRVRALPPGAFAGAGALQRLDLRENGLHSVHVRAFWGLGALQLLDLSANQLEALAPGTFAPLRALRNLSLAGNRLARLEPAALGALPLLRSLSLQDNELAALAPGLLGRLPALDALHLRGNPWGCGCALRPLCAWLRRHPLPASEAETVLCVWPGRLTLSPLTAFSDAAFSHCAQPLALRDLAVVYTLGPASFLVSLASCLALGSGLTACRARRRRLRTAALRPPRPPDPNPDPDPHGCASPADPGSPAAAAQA

[6] = test system: R275C; conditions: at 30 µM
[7] = test system: R275C/beta1; conditions: at 30 µM
[8] = test system: R275C/beta2Delta; conditions: at 30 µM
[9] = test system: R275C/beta4; conditions: at 30 µM
[10] = test system: R275C/Slo1WT/beta2; conditions: at 30 µM

Row | SMILES | log fold change Tl+ flux [1] | log fold change Tl+ flux [2] | log fold change Tl+ flux [3] | log fold change Tl+ flux [4] | log fold change Tl+ flux [5] | log fold change Tl+ flux [6] | log fold change Tl+ flux [7] | log fold change Tl+ flux [8] | log fold change Tl+ flux [9] | log fold change Tl+ flux [10]
1 | COc1cc2c(cc1OC)C(=O)C(CC1CCN(Cc3ccccc3)CC1)C2 (stereo not given) | 0.0206 | -0.0145 | 0.0718 | 0.0262 | -0.0241 | -0.0742 | 0.0129 | -0.0194 | 0.00155 | 0.0243
2 | CCN1CCCC1CNC(=O)c1cc(S(=O)(=O)CC)c(N)cc1OC (stereo not given) | 0.00396 | 0.016 | 0.0211 | 0.00308 | -0.0597 | -0.0334 | 0.00406 | -0.0411 | -0.0037 | 0.0112
3 | CC(C)c1nc(CN(C)C(=O)N[C@H](C(=O)N[C@@H](Cc2ccccc2)C[C@H](O)[C@H](Cc2ccccc2)NC(=O)OCc2cncs2)C(C)C)cs1 | -0.114 (active) | -0.406 (active) | -0.548 (active) | -0.505 (active) | -0.199 (active) | -0.232 (active) | 0.0641 | -0.208 (active) | -0.0726 | 0.0476
4 | CC(=O)NS(=O)(=O)c1ccc(N)cc1 | -0.0156 | 0.00907 | 0.0558 | 0.0262 | -0.0364 | 0.0168 | -0.00538 | -0.00501 | -0.00232 | 0.00853
5 | CCOc1cc(CC(=O)N[C@@H](CC(C)C)c2ccccc2N2CCCCC2)ccc1C(=O)O | 0.252 (active) | 0.45 (active) | 0.217 (active) | 0.297 (active) | 0.0882 | -0.00436 | 0.495 (active) | 0.262 (active) | 0.161 (active) | 0.0386
6 | COc1ccc(C2CNC(=O)C2)cc1OC1CCCC1 (stereo not given) | -0.0147 | -0.0167 | -0.0248 | -0.115 (active) | -0.000443 | 0.0314 | 0.031 | -0.00816 | 0.0303 | 0.00671
7 | CC(C)[C@H](N)C(=O)OCCOCn1cnc2c(=O)[nH]c(N)nc21 | -0.0232 | -0.0206 | -0.00659 | -0.0146 | 0.0174 | -0.11 | 0.0176 | 0.0029 | 0.0146 | -0.011
8 | O=C1N(c2ccccc2)c2ccccc2C1(Cc1ccncc1)Cc1ccncc1 | 0.0425 | -0.0119 | -0.0915 | -0.0921 | -0.0557 | -0.00568 | 0.0135 | 0.00649 | -0.0197 | -0.0252
9 | O=C(O)CCNC(=O)c1ccc(N=Nc2ccc(O)c(C(=O)O)c2)cc1 | -0.00418 | -0.0255 | -0.00246 | 0.0201 | 0 | -0.0367 | 0.0608 | 0.0174 | 0.00146 | 0.0188
10 | CC[N+](C)(CC)CCOC(=O)C(O)(c1ccccc1)C1CCCCC1 (stereo not given) | -0.192 (active) | -0.0336 | -0.0141 | -0.0257 | 0.0349 | -0.0159 | -0.00643 | 0.0312 | 0.0157 | 0.0812 (active)
11 | COc1ccc(CN2CCN(C(c3ccc(F)cc3)c3ccc(F)cc3)CC2)c(OC)c1OC | -0.0546 | 0.0295 | -0.015 | 0.0162 | -0.00669 | -0.0264 | -0.0636 | -0.0699 | 0.0197 | -0.00919
12 | COC(=O)C1=C(C)NC(C)=C(C(=O)OCC(C)C)C1c1ccccc1[N+](=O)[O-] (stereo not given) | 0.333 (active) | 0.689 (active) | 0.514 (active) | 0.853 (active) | 0.622 (active) | 0.676 (active) | 0.741 (active) | 0.206 (active) | 1.13 (active) | 1.07 (active)

Source: PubChem BioAssay
